Results with a measured potency or affinity are listed apart.

For this assay, the system named is Cryptococcus neoformans. The settings on record: Concentration 20 uM; ASSAY_TEST Inhibition of Fungal Growth; detection method Resazurin; Absorption (OD600-OD570); plate type 384well; NBS; CORNING #3640. Background: Alamar Blue is a resazurin reagent that responds to reducing activity.
As to `Cc1ccc(S(=O)(=O)N2CCN(C(=O)c3cc(-c4ccccc4)n[nH]3)CC2)cc1`, the Inhibition was -7.39%.
As to `Nc1nccc2ccc(-c3ccc4nccn4c3)cc12`, the Inhibition was -1.17%.
Consider `Cc1ccc(S(=O)(=O)Nc2ccc(CN3CCN(C(=O)c4cccc(C#N)c4)CC3)cc2)cc1`, for which the Inhibition was -7.61%.
For `CN1CCN(S(=O)(=O)c2ccc(-c3ccc4c(Nc5ncc(Cl)cn5)ccnc4c3)cc2)CC1`, the Inhibition was -3.42%.
Take `COc1ccc(N(CCc2cccc(C)n2)C(=O)C2CCCCC2)cc1`: the Inhibition is recorded as -4.98%.
For the compound `Cl.Cn1ccnc1CNCCS(=O)(=O)c1cccc(Nc2ccc(-c3cccc(F)c3)cn2)c1`, the Inhibition is on record as -9.08%.
Turning to `CC1CCCN(C(=O)C(C)Nc2cc(Cl)ccc2N2CCOCC2)C1` (stereo not given), the Inhibition is listed as -4.76%.
With `CCC(NC(=O)c1ccccc1NC(=O)c1ccc(C)cc1)C(=O)OC` (stereo not given) the figure was -3.77%.
As for `CCc1ccc(S(=O)(=O)Nc2cc(CN3CCN(CCC(C)C)CC3)ccc2C)cc1`, the Inhibition is given as -6.26%.
Take `FC(F)(F)c1cccc(-c2nc3c(NCc4ccncc4)nccc3[nH]2)c1`: the Inhibition is 5.66%.
`COC(=O)c1cccc2oc(-c3cccc(OC)c3NC(=O)c3cc(-c4ccccc4)on3)nc12`: the Inhibition is given as -3.51%.
Turning to `N#Cc1nc(-c2ccccc2)oc1S(=O)(=O)c1ccc(Cl)cc1`, the Inhibition is given as -7.91%.
On to `CC(C)(C)OC(=O)N1CCN(c2nccc(-c3ccc(-c4ccc(Cl)cc4)s3)n2)CC1`, for which the Inhibition is recorded as -6.76%.
For `O=C(c1cc2ccccc2o1)N1CCN(Cc2ccc3c(c2)OCO3)CC1`, the Inhibition was -15.32%.
On to `Clc1cccc(CO[C@H]2CCc3ccccc3[C@@H]2n2ccnn2)c1`, for which the Inhibition is listed as -3.55%.

A word on the Inhibition: it is the drop in the measured response relative to a control, in per cent.

(Values after ChEMBL document CHEMBL4513149, “CO-ADD screening of MMV (CH) - MMV compounds” (2021).)
